Holding throughout (test): DAPPL (digital affinity profiling via proximity ligation, sequencing); 10 mM Tris-HCl pH 7.5, 50 mM NaCl, 1 mM DTT, 4% glycerol, room temperature, 30 min; GST-TFs on glutathione beads, 16-mer random dsDNA library, 0.1% formaldehyde crosslink after washing; high values mean tight binding
For one assay, the target named is T1, FLI1 (Homo sapiens, UniProt Q01543 1-452).
T1 sequence: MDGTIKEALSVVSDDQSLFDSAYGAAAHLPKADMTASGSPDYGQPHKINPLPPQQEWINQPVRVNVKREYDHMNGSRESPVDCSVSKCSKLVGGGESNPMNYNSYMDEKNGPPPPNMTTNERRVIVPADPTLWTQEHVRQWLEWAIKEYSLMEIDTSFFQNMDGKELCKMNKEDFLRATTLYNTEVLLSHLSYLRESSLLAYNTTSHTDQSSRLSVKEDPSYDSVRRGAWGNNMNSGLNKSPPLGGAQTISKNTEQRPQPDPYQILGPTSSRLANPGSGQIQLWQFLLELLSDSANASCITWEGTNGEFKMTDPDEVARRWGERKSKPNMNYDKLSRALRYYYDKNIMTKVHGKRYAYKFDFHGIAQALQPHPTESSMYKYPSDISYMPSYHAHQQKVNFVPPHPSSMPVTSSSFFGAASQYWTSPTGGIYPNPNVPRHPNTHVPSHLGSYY
The settings on record: protein: recombinant; tags: N-terminal GST; dsDNA, one strand shown. The method in brief: (§1)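 Pools were built from human transcription factors expressed in yeast as GST fusions, captured on glutathione beads and DNA-barcoded, along with a tag-only sample. Incubation with 200 nmole of a 16-mer random double-stranded DNA library lasted 30 min at room temperature in Tris/NaCl/DTT/glycerol buffer, and was followed by washing, 0.1% formaldehyde crosslinking, proximity ligation, PCR amplification and Illumina NextSeq500 sequencing. Binding signal is the quotient of each hexamer's read frequency for a factor and its frequency for the tag-only sample.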

The target in a further assay is T2, ELK1 (Homo sapiens, UniProt P19419 1-428).
T2 sequence: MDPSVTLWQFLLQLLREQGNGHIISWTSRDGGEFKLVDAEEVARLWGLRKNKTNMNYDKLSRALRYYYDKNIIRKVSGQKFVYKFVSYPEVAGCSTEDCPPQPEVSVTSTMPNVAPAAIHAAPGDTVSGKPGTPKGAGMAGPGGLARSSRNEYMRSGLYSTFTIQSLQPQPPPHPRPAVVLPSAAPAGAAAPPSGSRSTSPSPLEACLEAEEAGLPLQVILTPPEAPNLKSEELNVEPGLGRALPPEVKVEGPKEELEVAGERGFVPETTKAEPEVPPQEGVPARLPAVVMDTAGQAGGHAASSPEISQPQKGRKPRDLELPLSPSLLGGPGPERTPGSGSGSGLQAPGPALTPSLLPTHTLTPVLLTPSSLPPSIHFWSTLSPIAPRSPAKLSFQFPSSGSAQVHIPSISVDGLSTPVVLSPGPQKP
The note with it: protein: recombinant; tags: N-terminal GST; dsDNA, one strand shown. The gist of the method: as §1

Another assay concerns the target T3, GABPA (Homo sapiens, UniProt Q06546 1-454).
T3 sequence: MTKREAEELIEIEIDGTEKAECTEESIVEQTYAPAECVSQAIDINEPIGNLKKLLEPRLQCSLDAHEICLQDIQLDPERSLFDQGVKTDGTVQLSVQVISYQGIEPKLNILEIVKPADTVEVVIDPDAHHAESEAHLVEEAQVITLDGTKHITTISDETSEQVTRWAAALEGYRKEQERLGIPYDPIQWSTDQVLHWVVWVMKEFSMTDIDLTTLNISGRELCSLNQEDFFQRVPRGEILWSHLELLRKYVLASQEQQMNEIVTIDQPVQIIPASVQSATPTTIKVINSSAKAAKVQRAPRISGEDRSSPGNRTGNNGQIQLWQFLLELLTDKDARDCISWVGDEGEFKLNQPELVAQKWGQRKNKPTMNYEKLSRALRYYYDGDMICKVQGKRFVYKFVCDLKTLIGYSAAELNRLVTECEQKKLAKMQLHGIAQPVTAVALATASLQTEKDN
The settings on record: protein: recombinant; tags: N-terminal GST; dsDNA, one strand shown. The gist of the method:
as §1

In another assay the target is T4, ERG (Homo sapiens, UniProt P11308 1-479).
T4 sequence: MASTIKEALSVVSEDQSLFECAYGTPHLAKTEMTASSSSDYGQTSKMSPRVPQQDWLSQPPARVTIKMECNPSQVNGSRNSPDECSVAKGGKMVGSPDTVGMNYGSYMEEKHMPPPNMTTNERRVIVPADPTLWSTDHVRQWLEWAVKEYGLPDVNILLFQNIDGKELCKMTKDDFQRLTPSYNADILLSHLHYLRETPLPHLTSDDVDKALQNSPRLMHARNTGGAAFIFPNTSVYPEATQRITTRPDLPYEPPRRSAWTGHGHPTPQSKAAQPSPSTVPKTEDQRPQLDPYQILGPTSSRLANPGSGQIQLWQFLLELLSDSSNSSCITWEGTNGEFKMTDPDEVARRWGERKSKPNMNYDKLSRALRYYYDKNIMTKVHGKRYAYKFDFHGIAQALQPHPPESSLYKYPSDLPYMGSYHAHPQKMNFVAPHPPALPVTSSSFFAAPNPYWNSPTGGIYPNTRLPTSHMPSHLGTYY
The settings on record: protein: recombinant; tags: N-terminal GST; dsDNA, one strand shown. The method in brief:
as §1

The next assay addresses ELF1 (Homo sapiens, UniProt P32519 1-619). The note with it: protein: recombinant; tags: N-terminal GST; dsDNA, one strand shown. The gist of the method: as §1
The target of another assay is T5, EHF (Homo sapiens, UniProt Q9NZC4 1-300).
T5 sequence: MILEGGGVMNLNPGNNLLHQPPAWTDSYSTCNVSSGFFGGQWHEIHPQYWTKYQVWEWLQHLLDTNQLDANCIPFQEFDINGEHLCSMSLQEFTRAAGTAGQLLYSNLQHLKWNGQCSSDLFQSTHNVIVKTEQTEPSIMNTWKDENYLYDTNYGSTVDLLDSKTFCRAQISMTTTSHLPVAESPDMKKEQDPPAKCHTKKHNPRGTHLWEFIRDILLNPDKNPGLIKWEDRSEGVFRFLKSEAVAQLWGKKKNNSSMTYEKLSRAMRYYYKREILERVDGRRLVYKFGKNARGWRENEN
The note with it: protein: recombinant; tags: N-terminal GST; dsDNA, one strand shown. The method in brief: as §1

The next assay deals with SPI1 (Homo sapiens, UniProt P17947 1-270). The settings on record: protein: recombinant; tags: N-terminal GST; dsDNA, one strand shown. The gist of the method:
as §1

The target of a further assay is SPIB (Homo sapiens, UniProt Q01892 1-262). The settings on record: protein: recombinant; tags: N-terminal GST; dsDNA, one strand shown. The gist of the method:
as §1

A further assay addresses T6, ELK3 (Homo sapiens, UniProt P41970 1-407).
T6 sequence: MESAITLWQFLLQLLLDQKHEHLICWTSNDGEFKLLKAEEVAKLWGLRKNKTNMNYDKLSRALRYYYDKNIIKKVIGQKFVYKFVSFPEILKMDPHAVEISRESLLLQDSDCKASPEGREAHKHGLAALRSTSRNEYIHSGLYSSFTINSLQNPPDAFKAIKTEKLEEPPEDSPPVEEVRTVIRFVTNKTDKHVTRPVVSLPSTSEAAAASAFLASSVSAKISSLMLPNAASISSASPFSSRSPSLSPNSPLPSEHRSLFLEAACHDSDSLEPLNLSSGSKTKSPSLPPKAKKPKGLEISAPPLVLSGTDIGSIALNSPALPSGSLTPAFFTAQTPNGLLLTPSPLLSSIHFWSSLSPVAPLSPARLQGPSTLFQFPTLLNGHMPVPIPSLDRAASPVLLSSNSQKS
The note with it: protein: recombinant; tags: N-terminal GST; dsDNA, one strand shown. The method in brief: as §1

Another assay deals with T7, FEV (Homo sapiens, UniProt Q99581 1-238).
T7 sequence: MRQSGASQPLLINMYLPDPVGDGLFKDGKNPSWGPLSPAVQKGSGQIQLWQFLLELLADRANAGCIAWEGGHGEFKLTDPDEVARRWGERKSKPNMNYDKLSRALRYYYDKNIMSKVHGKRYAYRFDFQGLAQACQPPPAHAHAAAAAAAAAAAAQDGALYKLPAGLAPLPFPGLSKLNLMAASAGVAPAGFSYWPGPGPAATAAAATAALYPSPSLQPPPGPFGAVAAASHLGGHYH
The note with it: protein: recombinant; tags: N-terminal GST; dsDNA, one strand shown. The gist of the method:
as §1

The next assay concerns the target ETV5 (Homo sapiens, UniProt P41161 1-510). The settings on record: protein: recombinant; tags: N-terminal GST; dsDNA, one strand shown. The gist of the method: as §1
The target in another assay is HSF1 (Homo sapiens, UniProt Q00613 1-529). The note with it: protein: recombinant; tags: N-terminal GST; chain copies: 3; dsDNA, one strand shown. The gist of the method: as §1
A further assay addresses T8, SPIC (Homo sapiens, UniProt Q8N5J4 1-248).
T8 sequence: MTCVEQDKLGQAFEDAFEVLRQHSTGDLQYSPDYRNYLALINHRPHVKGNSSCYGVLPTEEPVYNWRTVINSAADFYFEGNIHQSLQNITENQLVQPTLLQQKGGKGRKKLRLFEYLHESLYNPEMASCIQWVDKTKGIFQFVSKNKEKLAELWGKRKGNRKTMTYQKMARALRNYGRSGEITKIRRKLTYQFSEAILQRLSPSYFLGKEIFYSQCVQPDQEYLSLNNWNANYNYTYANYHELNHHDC
The note with it: protein: recombinant; tags: N-terminal GST; dsDNA, one strand shown. The method in brief:
as §1

The target in a further assay is ELF4 (Homo sapiens, UniProt Q99607 1-663). The settings on record: protein: recombinant; tags: N-terminal GST; dsDNA, one strand shown. The gist of the method: as §1
The target in another assay is T9, ELK4 (Homo sapiens, UniProt P28324-2 1-405).
T9 sequence: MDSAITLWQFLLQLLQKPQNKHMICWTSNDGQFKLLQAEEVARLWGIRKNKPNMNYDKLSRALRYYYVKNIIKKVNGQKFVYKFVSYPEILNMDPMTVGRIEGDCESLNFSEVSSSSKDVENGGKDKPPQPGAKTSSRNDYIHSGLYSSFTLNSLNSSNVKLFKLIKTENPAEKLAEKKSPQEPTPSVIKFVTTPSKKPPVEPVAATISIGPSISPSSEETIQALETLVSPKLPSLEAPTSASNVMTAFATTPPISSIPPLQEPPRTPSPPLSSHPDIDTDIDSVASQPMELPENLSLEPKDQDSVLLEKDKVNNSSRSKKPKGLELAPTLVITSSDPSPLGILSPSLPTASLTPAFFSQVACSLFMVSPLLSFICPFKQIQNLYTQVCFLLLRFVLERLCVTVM
The settings on record: protein: recombinant; tags: N-terminal GST; dsDNA, one strand shown. The gist of the method:
as §1

The next assay addresses T10, ETV2 (Homo sapiens, UniProt O00321 1-342).
T10 sequence: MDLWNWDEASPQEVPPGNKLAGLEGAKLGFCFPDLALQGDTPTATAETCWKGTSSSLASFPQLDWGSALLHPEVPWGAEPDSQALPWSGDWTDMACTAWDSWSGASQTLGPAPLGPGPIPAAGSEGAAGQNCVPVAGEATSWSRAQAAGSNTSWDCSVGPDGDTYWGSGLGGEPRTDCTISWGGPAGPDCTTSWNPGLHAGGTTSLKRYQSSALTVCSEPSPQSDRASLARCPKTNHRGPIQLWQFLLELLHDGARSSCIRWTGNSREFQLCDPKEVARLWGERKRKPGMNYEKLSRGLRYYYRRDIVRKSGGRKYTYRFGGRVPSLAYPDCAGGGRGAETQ
The settings on record: protein: recombinant; tags: N-terminal GST; dsDNA, one strand shown. The gist of the method: as §1

The next assay addresses T11, ELF3 (Homo sapiens, UniProt P78545 1-371).
T11 sequence: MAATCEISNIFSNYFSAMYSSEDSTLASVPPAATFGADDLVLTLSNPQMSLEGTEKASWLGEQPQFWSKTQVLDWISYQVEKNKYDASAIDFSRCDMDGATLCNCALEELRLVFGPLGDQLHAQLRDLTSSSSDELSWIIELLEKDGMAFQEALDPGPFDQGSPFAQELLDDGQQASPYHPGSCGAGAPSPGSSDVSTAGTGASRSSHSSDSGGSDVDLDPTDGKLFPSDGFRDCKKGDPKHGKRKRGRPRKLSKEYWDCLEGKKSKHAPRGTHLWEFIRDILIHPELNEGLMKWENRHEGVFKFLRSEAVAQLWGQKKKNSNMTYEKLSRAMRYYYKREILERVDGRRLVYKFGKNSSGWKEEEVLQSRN
The note with it: protein: recombinant; tags: N-terminal GST; dsDNA, one strand shown. The gist of the method: as §1

In another assay the target is CRX (Homo sapiens, UniProt O43186 1-299). The note with it: protein: recombinant; tags: N-terminal GST; dsDNA, one strand shown. The gist of the method: as §1
The next assay has as its target ETV1 (Homo sapiens, UniProt P50549 1-477). The note with it: protein: recombinant; tags: N-terminal GST; dsDNA, one strand shown. The method in brief:
as §1

ETV5, sequence (P41161 whole entry): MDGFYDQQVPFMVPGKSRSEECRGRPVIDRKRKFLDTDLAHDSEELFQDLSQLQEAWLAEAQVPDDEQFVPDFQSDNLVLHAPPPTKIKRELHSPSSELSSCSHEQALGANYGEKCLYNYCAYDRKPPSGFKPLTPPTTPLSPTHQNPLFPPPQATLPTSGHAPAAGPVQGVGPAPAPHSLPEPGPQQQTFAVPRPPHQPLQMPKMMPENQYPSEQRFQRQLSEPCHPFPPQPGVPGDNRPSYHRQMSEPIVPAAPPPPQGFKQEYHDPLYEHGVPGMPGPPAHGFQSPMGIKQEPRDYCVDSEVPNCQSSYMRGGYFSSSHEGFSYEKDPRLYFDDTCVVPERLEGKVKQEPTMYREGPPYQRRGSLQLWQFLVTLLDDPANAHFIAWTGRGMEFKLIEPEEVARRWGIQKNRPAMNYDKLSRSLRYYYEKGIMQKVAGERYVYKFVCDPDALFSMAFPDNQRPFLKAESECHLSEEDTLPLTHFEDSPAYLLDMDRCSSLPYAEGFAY
ETV1, sequence (P50549 whole entry): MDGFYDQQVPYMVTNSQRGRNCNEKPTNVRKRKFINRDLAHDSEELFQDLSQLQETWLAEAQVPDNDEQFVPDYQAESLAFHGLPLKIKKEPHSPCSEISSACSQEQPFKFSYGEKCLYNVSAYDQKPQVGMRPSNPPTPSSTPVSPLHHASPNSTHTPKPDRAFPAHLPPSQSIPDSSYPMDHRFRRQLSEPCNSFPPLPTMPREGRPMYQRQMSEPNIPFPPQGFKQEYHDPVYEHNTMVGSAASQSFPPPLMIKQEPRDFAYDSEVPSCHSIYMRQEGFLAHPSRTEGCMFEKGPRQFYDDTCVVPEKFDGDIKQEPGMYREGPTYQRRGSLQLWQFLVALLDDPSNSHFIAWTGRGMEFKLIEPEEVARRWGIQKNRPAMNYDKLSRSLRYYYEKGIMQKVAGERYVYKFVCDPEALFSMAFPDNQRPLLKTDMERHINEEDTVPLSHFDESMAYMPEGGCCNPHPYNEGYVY
CRX, sequence (O43186 whole entry): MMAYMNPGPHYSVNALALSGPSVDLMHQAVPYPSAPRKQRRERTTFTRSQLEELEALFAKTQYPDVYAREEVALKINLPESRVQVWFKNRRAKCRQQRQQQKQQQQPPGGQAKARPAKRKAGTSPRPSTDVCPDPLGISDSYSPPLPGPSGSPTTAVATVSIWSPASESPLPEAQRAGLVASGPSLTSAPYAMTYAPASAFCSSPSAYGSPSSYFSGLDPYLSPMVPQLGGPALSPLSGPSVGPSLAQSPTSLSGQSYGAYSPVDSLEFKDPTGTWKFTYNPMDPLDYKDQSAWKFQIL
HSF1, sequence (Q00613 whole entry): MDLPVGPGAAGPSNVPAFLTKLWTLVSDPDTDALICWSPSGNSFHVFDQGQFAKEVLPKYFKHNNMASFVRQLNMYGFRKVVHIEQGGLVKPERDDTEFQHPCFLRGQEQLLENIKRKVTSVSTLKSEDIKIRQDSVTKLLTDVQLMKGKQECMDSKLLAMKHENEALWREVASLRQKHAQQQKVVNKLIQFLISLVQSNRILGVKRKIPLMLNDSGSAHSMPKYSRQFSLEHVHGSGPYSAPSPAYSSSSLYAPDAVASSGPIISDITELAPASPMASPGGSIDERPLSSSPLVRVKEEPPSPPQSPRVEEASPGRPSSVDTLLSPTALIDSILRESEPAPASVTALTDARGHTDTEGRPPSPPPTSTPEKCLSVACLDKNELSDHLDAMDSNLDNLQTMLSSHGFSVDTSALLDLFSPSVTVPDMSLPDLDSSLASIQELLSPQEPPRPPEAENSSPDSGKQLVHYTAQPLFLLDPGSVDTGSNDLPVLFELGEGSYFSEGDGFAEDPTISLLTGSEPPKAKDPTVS
SPIB, sequence (Q01892 whole entry): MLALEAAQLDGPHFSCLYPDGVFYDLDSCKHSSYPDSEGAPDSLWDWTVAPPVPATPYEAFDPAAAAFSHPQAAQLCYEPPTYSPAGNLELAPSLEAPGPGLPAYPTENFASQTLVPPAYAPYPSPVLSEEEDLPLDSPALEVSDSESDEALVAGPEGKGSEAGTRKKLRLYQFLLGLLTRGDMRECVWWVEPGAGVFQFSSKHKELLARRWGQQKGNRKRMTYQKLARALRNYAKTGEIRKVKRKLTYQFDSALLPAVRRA
ELF4, sequence (Q99607 whole entry): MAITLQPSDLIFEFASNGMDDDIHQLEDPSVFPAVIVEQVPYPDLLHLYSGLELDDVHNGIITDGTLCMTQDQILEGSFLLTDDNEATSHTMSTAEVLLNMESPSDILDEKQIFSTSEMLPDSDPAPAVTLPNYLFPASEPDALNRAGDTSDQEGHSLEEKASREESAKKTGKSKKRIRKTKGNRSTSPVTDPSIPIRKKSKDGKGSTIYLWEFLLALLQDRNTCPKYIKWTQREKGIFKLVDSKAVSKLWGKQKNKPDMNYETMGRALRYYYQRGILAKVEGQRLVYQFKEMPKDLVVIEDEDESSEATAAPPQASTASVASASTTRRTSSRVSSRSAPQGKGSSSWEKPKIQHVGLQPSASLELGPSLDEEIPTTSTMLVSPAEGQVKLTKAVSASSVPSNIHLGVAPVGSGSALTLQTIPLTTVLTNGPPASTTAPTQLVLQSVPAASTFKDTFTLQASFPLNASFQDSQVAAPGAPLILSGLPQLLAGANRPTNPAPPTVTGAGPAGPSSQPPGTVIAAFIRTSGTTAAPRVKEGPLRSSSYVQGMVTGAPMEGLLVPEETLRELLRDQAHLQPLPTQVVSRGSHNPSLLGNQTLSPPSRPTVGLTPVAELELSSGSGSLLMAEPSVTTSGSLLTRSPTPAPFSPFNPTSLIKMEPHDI
ELF1, sequence (P32519 whole entry): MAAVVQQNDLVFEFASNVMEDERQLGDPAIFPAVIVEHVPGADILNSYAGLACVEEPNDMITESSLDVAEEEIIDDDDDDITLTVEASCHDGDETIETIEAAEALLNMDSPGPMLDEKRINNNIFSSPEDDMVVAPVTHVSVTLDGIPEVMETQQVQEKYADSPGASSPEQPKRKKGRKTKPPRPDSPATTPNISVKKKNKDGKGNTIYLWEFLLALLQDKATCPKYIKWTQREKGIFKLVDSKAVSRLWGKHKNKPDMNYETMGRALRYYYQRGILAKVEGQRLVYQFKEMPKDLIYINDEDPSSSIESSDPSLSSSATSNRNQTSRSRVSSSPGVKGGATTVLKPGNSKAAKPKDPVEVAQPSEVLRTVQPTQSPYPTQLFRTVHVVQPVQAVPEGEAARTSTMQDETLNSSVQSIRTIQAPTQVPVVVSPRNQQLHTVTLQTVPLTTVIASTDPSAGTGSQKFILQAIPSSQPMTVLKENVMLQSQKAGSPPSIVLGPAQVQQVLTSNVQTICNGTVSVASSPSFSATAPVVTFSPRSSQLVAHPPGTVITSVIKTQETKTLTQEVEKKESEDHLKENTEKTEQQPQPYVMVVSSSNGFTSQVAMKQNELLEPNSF

Turning to CAACTA, the binding signal is 1.24 fold enrichment (6-mer frequency, TF over GST control) with FLI1; 1.31 fold enrichment (6-mer frequency, TF over GST control) with ELK1; 1.37 fold enrichment (6-mer frequency, TF over GST control) in the assay with GABPA; 1.3 fold enrichment (6-mer frequency, TF over GST control) with ERG; 1.38 fold enrichment (6-mer frequency, TF over GST control) with ELF1; 1.27 fold enrichment (6-mer frequency, TF over GST control) in the assay with EHF. Besides, the binding signal in the assay with SPI1 is 1.28 fold enrichment (6-mer frequency, TF over GST control); with SPIB, 1.24 fold enrichment (6-mer frequency, TF over GST control); with ELK3, 1.25 fold enrichment (6-mer frequency, TF over GST control); in the assay with FEV, 1.27 fold enrichment (6-mer frequency, TF over GST control); with ETV5 it was 1.26 fold enrichment (6-mer frequency, TF over GST control); with HSF1, 1.2 fold enrichment (6-mer frequency, TF over GST control). In addition, the binding signal was 1.22 fold enrichment (6-mer frequency, TF over GST control) with SPIC; 1.31 fold enrichment (6-mer frequency, TF over GST control) in the assay with ELF4; 1.24 fold enrichment (6-mer frequency, TF over GST control) in the assay with ELK4; 1.18 fold enrichment (6-mer frequency, TF over GST control) with ETV2; 1.32 fold enrichment (6-mer frequency, TF over GST control) with ELF3; 1.24 fold enrichment (6-mer frequency, TF over GST control) with CRX. In addition, the binding signal with ETV1 is 1.24 fold enrichment (6-mer frequency, TF over GST control).

Values taken from paper PMC7862700, “An all-to-all approach to the identification of sequence-specific readers for epigenetic DNA modifications on cytosine”.
